Data from the supplement of paper PMC11732987, “Enantioselective OTUD7B fragment discovery through chemoproteomics screening and high-throughput optimisation” (Communications Chemistry, 2025).

Key:
Assay in all cases: log2 ratio of Biotin-Ahx-Ub-VS probe labelling (fragment/DMSO); higher = less target engagement (more negative = stronger competition), active = hit call of the paper (q ≤ 0.05, log2 ratio ≤ -1)
Conditions in all cases: compound concentration: 200 uM; treatment time: 3 h
USP19 = molecular target: T1, USP19 (UniProt O94966)
T1 sequence (whole entry): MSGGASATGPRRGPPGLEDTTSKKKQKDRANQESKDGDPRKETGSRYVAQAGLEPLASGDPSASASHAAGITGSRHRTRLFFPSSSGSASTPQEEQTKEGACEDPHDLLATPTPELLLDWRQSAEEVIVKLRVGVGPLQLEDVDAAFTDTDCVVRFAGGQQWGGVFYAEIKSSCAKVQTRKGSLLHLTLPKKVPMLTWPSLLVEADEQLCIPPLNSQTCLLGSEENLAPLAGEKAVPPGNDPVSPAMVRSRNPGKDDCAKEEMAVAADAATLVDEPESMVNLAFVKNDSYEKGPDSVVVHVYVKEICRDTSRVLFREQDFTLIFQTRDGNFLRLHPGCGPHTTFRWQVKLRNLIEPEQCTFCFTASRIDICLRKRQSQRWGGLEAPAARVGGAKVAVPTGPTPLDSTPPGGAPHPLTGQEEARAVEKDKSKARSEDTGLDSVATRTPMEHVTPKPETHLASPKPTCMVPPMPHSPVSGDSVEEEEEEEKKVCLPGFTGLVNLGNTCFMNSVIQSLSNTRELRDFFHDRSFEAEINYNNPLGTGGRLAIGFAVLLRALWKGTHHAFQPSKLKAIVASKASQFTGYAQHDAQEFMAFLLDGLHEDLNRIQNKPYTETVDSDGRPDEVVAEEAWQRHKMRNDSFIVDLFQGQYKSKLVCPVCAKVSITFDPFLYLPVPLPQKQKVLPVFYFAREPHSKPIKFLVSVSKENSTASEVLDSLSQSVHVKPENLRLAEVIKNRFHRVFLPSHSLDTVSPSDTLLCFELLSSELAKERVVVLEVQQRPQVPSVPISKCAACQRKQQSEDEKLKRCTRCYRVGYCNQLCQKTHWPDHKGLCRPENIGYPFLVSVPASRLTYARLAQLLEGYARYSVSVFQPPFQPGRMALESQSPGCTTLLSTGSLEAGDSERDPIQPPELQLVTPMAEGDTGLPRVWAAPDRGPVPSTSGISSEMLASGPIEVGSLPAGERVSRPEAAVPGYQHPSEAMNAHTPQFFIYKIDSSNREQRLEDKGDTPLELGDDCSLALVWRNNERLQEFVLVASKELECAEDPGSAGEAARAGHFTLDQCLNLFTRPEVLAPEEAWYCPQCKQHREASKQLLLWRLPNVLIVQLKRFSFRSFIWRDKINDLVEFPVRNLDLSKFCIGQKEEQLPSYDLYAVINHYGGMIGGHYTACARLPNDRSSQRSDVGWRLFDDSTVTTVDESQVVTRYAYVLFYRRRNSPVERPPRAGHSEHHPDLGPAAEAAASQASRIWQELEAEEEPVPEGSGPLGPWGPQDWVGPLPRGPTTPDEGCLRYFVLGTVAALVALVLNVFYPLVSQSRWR
How it was run: (§1)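 The table lists average log2 ratios of fragment over vehicle, from an unpaired t-test on global-median-normalised Spectronaut label-free quantities. Proteins with ≥2 unique peptides were used. Samples were HEK293T lysate (495 µg) treated in triplicate with fragment at 200 µM or vehicle for 3 h, then with Biotin-Ahx-Ub-VS (0.5 µM final) for 1 h, with labelled DUBs NeutrAvidin-enriched and run by diaPASEF LC-MS/MS.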

USP22 = molecular target: T2, USP22 (UniProt Q9UPT9)
T2 sequence (whole entry): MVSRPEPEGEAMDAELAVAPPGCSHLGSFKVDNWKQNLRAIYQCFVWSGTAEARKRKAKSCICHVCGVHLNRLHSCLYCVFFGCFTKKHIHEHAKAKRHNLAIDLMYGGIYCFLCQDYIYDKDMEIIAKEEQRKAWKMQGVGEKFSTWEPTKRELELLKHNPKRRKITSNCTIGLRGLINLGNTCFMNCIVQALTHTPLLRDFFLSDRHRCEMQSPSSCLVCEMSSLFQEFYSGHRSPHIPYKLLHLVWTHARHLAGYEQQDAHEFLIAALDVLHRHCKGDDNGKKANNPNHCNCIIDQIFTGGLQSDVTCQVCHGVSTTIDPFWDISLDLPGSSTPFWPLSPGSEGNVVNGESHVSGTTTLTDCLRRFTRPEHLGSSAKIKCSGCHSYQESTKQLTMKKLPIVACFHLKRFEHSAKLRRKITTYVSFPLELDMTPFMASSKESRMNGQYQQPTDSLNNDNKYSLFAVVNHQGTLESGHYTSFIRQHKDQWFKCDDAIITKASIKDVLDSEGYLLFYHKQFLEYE
How it was run: as §1

USP24 = USP24 (UniProt Q9UPU5)
How it was run: as §1

USP25 = molecular target: T3, USP25 (UniProt Q9UHP3)
T3 sequence (whole entry): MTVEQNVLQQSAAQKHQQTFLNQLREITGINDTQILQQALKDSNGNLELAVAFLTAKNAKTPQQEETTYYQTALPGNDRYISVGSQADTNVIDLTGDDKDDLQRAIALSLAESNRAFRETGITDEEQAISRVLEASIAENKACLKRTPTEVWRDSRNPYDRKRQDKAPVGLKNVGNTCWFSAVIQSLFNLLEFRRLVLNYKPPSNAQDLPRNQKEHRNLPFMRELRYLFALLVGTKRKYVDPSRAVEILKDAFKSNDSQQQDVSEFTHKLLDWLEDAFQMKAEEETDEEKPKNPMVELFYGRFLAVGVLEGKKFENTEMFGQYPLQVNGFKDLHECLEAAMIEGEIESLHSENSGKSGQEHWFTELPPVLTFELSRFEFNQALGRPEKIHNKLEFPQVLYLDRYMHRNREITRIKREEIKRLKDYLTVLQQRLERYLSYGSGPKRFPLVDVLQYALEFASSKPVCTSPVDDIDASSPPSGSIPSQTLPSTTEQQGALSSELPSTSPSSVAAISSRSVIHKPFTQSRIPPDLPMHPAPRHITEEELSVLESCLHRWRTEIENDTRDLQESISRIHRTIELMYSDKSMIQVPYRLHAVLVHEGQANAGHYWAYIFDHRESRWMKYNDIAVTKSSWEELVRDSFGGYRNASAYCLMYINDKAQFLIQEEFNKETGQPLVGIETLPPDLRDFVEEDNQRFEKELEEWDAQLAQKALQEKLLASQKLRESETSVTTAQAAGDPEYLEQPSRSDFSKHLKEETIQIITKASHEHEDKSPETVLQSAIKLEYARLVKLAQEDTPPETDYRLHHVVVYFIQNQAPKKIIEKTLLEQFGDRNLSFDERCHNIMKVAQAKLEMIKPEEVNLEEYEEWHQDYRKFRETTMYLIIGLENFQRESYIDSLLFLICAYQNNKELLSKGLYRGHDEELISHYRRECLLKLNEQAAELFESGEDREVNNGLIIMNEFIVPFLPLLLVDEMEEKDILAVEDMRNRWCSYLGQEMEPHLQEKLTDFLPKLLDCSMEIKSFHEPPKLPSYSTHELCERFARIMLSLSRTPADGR
How it was run: as §1

USP28 = molecular target: T4, USP28 (UniProt Q96RU2)
T4 sequence (whole entry): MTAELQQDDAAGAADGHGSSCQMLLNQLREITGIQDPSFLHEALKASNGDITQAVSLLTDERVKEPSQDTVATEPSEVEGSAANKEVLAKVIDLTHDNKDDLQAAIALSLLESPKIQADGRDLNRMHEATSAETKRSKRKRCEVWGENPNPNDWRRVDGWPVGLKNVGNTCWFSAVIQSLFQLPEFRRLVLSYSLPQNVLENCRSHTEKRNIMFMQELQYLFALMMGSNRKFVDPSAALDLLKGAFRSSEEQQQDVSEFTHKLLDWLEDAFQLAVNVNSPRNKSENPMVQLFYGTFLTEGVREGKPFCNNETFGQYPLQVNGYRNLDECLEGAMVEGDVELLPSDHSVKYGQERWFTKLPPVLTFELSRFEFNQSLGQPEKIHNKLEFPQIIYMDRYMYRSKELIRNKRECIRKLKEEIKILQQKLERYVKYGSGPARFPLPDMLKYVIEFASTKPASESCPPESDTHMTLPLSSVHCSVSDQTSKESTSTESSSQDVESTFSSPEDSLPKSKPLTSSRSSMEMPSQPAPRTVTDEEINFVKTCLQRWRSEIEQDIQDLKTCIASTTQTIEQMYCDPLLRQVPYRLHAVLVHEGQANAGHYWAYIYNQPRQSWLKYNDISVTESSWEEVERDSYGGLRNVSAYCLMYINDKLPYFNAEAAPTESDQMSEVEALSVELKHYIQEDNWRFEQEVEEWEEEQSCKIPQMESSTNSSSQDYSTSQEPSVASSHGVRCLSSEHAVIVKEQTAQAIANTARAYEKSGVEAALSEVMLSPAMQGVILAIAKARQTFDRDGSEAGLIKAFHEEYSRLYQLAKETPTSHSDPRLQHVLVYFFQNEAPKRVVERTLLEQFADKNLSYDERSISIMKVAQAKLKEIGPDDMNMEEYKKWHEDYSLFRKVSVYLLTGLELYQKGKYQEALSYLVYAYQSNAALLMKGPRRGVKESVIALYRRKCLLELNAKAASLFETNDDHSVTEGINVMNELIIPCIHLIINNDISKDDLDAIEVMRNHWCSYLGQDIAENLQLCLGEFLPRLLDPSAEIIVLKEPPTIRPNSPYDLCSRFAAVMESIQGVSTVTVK
How it was run: as §1

Measured: log2 ratio of Biotin-Ahx-Ub-VS probe labelling

Chain of USP24 (Q9UPU5 whole entry): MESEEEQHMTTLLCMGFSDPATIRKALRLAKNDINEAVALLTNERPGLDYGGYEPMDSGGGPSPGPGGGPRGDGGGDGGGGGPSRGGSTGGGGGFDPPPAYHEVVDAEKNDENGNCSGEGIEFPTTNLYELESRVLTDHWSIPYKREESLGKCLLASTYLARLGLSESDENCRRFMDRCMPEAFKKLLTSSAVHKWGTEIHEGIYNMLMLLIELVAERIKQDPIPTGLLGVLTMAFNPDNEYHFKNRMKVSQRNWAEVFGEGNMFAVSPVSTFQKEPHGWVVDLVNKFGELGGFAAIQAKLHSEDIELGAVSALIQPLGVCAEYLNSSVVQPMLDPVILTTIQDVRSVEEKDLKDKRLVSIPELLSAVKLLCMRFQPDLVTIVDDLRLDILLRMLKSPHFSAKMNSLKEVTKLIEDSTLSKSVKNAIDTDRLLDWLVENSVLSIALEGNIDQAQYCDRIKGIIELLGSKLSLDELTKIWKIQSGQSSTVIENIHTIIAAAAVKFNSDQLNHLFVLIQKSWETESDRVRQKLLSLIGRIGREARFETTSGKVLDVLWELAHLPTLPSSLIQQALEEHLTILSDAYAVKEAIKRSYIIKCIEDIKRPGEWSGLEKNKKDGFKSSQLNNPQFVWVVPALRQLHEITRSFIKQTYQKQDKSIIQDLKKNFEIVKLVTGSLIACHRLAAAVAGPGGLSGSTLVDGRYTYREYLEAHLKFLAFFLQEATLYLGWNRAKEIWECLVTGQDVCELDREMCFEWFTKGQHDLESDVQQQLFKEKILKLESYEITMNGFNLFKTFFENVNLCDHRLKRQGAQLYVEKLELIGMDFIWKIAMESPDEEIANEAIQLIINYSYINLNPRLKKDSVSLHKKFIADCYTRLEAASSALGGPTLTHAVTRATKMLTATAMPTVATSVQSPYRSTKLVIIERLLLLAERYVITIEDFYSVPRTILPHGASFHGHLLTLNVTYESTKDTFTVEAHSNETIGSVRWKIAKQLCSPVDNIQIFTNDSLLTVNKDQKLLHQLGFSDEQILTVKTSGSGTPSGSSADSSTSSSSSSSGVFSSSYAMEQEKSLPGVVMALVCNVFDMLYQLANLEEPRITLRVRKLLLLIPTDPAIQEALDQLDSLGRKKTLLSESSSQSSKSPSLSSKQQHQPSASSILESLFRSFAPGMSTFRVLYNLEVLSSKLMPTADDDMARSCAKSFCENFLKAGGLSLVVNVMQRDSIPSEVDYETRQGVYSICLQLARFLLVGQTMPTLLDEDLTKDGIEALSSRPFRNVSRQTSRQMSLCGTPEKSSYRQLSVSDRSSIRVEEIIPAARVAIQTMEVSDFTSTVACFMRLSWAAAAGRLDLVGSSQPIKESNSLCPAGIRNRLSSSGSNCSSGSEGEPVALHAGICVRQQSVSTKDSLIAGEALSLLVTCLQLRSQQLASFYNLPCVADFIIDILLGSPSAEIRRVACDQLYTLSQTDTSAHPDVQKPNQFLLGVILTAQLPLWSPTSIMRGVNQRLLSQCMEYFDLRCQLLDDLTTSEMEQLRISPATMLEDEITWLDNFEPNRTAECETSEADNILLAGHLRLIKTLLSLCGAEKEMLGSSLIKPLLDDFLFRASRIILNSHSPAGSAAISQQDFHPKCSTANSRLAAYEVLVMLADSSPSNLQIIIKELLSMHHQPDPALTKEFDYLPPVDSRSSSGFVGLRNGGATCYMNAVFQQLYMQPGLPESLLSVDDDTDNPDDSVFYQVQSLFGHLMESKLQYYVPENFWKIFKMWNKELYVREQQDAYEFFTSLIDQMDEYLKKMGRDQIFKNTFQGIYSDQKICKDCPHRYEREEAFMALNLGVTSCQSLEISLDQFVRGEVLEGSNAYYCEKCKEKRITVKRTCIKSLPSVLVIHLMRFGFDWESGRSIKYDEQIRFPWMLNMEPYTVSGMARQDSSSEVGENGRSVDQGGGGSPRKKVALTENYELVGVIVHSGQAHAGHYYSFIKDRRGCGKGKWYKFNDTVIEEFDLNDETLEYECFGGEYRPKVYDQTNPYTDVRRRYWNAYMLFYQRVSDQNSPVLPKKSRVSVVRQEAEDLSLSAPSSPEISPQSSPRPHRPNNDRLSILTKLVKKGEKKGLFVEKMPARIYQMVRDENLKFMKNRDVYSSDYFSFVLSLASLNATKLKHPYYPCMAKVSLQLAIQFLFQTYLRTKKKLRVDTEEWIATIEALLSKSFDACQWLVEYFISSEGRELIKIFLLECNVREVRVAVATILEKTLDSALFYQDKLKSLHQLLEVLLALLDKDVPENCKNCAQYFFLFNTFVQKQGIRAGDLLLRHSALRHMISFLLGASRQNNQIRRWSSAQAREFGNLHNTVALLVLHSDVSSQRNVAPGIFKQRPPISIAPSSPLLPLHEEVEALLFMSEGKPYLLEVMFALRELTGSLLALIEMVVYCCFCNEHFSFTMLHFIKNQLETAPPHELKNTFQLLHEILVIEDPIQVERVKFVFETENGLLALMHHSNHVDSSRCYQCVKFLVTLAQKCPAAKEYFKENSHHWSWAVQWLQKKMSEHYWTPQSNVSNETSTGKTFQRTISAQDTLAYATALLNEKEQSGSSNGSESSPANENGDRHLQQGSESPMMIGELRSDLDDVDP

COc1cccc(CN(C)C(=O)CCl)c1
inactive: USP19 -0.352 | USP22 -0.426 | USP24 -0.497 | USP25 -0.669 | USP28 -0.772
